Screens as filed in PubChem BioAssay.
A selection: hits, their analogues and other compounds. The true share with any hit is near 19%.
DT40 TDP1 CPT – qHTS for Inhibitors of human tyrosyl-DNA phosphodiesterase 1 (TDP1): qHTS in cells in presence of CPT. Potency, µM (highest dose often 46.2 µM), most hits filed as inhibitors. 420,000 tested, 12% active. chicken DT40 Tdp1-/-;hTDP1 cells + 20 nM CPT, ATP luminescence, 48 h; further: nearly all actives have a fitted effect of over 55% in size
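Chicken DT40 Tdp1-/- cells complemented with human TDP1, 400 cells/well, exposed to compounds plus 20 nM camptothecin for at least 48 h at 37 C; viability read as ATP content by CellTiter-Glo luminescence.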
TDP1 cell noCPT – qHTS for Inhibitors of human tyrosyl-DNA phosphodiesterase 1 (TDP1): qHTS in cells in absence of CPT | DT40 Tdp1-/- hTDP1 cells, no CPT, ATP luminescence, 48 h | Potency, µM (series often up to 46.2 µM), hits mostly inhibitors | AID 686978, 2013 | 420,000 tested, 15% active; further: nearly all actives have a fitted effect of over 55% in size
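DT40 Tdp1-/-;hTDP1 cells, no CPT (DMSO vehicle only), 400 cells/well; compounds pin-transferred; ≥48 hr, 37 °C; CellTiter-Glo 30 min RT dark, luminescence read.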
HT1080-NT tox – qHTS for induction of synthetic lethality in tumor cells producing 2HG: qHTS for the HT-1080-NT fibrosarcoma cell line | Potency, µM (titrated, usually from 46.1 µM), actives largely listed as cytotoxic | AID 686970, 2013 | 360,000 tested, 1.6% active | HT-1080-NT fibrosarcoma viability, CellTiter-Glo ATP luminescence, 48 h;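 further: NT is the 2HG producing partner of a matched IDH1 knockdown line; nearly all actives have a fitted effect of over 55% in size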
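HT-1080-NT; 750 cells/well; 5% FBS RPMI; 48 h compound, 37 degrees C; CellTiter-Glo luminescence; curve fitting and curve-class assignment.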
IL1B secr inh – qHTS for Inhibitors of Inflammasome Signaling: IL-1-beta AlphaLISA Primary Screen; THP-1 LPS/ATP IL-1B secretion, AlphaLISA, 16 h; hits give low values; 360,000 tested, 4.7% active; activity change, % at 57.5 µM; in the data active means activity change below about -50%; inconclusive means mostly about -30% to -49%
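THP-1 cells pretreated 1 hr with compounds (up to 57.5 uM final), then stimulated with LPS (250 ng/mL final) plus ATP (1.25 mM final); secreted IL-1B measured by AlphaLISA after 16 hr, decreased signal indicating inhibition.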
HT1080 IDH1KD tx – qHTS for induction of synthetic lethality in tumor cells producing 2HG: qHTS for the HT-1080-IDH1KD cell line. HT-1080 IDH1 knockdown viability, ATP luminescence, 48 h. Potency, µM (highest dose often 46.1 µM), usual class: cytotoxic. 360,000 tested, 2% active
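Using the IDH1-knockdown HT-1080 line run in the same batch and compound series as the NT line, viability after 48 h at 37 °C was determined by CellTiter-Glo luminescence and expressed as % activity.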
Numbers stand for hits; n = inactive; u = inconclusive; x = not tested or not shown. Unless noted, the call rests on the fitted dose curve; in most records, active means well fitted curve in the direction sought with a large enough effect; inconclusive means small, poorly fitted or top-dose-only effect, or another doubt; inactive means no such curve, though single readings can be large; an effect the other way counts as inactive or inconclusive.

SMILES	DT40 TDP1 CPT	TDP1 cell noCPT	HT1080-NT tox	IL1B secr inh	HT1080 IDH1KD tx
COc1ccccc1NC(=O)CSc1nnc(CNC(=O)c2cccs2)o1	n	n	n	-77.0	n
CCc1nc2c(OCc3ccc(Cl)cc3)cccn2c1N(C)C(=O)c1cccs1	u	u	u	n	u
CCOC(=O)C1=C(CSc2nc3c(cc2C#N)CN(C)CC3)OC(N)=C(C#N)C1c1ccc(Cl)cc1 (stereo unspecified)	u	u	n	n	n
CCOc1ccc(C(=O)Nc2ccc(Cc3ccncc3)cc2)cc1Br	n	n	n	-89	u
O=S(=O)(c1ccc(Cl)cc1)c1cnc2ccccc2n1	n	n	u	-99.1	u
CCCN1C[C@@H](C)[C@@H](OC)CN(C)C(=O)c2ccc(NC(=O)c3cccc(F)c3)cc2OC[C@H]1C	n	n	n	n	n
COc1ccccc1N1CCN(CC(O)c2c(C)[nH]c3ccccc23)CC1 (stereo unspecified)	u	16.4µM	n	n	n
COC(=O)[C@@]1(Sc2ccc(C)cc2)CC(=O)N[C@@H]1c1ccc(Br)cc1	n	n	n	n	u
CCOc1ccc(C(=O)Nc2ccc(N3CCN(C)CC3)cc2)cc1Br	u	29µM	n	-52	u
CC1Cc2cc(S(=O)(=O)NCCc3ccccc3)ccc2N1C(=O)C1CC1 (stereo unspecified)	15µM	15µM	n	n	n
CCCCCCCCCC[n+]1ccc(/C=C/c2ccc(N(C)C)cc2)c2ccccc21	0.355µM	0.316µM	x	x	x
O=C(CN1C(=O)S/C(=C\C=C\c2ccccc2)C1=O)Nc1ccc(O)cc1	u	u	n	-53.8	n
Cc1ccc(CN2Cc3cccc4c3[C@@H](CC2=O)[C@H](O)[C@H](O)C4)cc1	n	n	n	n	n
Cc1nc(Nc2cccc(O)c2)c2c3c(sc2n1)CCC3	18.4µM	20.6µM	u	n	n
COc1ccc(CCNc2nc(-c3ccc(F)cc3)c(CC(=O)O)s2)cc1OC	14.6µM	25.9µM	n	n	n
COCc1cc(C)n(CC(=O)Nc2cc(C)cc(C)c2)c(=O)c1C#N	n	n	n	n	n
CC[N+]1(CC)CC2=Cc3c(ccc4ccccc34)CC2C1 (stereo unspecified)	u	21µM	n	n	n
CCc1c(C)nc2ncnn2c1N1CCCC(C(=O)NCCc2ccc(OC)cc2)C1 (stereo unspecified)	u	u	n	n	u
Clc1ccc(-c2nnc(SCc3nc4ccccc4[nH]3)o2)c(Cl)c1	u	9.2µM	n	n	n
COc1ccc(C2=NOC(c3nnc(-c4ccccc4)o3)C2)cc1 (stereo unspecified)	n	n	n	n	n
COc1cccc(CNS(=O)(=O)c2ccc(N3CCCCS3(=O)=O)cc2)c1	23.1µM	16.4µM	x	x	x
COc1ccc(NC(=O)C2=C(C)Nc3nc(SCc4ccc(C)cc4C)nn3C2c2cccc(OC)c2OC)cc1 (stereo unspecified)	n	n	x	x	x
COc1ccc(-c2csc(C(O)c3ccc(F)c(OC)c3)n2)cc1 (stereo unspecified)	13µM	15µM	u	n	n
Cc1ccc(Cl)cc1N1CCN(C(=O)Cn2ncn3cccc3c2=O)CC1	21µM	u	n	n	n
CC(C)C1C(=O)N(Cc2cn(CCC3OCCO3)nn2)CCS(=O)(=O)N1Cc1ccc(-c2ccccc2)cc1 (stereo unspecified)	u	u	n	n	n
SMILES	DT40 TDP1 CPT	TDP1 cell noCPT	HT1080-NT tox	IL1B secr inh	HT1080 IDH1KD tx
COc1cccc(CNC(=O)Cn2cc3c(n2)CCCCC3)c1	u	n	n	n	n
O=C(NC1CCCCC1)N(CCN1CCOCC1)Cc1cc2cc3c(cc2[nH]c1=O)OCCO3	13µM	u	n	n	n
COC(=O)Cn1c(=O)c2c(nc3n2CCCN3Cc2ccccc2)n(C)c1=O	n	n	n	n	n
CCCCN(C(=O)CSCc1c(C)noc1C)c1c(N)n(CCCC)c(=O)[nH]c1=O	n	n	n	n	n
COc1ccc(OC)c(Nc2cc(C)nc3ccccc23)c1	18.4µM	18.4µM	u	n	u
CC(NC(=O)c1ccnn1C)C1CCCO1 (stereo unspecified)	n	n	n	n	n
CCOC(=O)c1c(NC(C)=O)c2c3c(sc2n1Cc1nc(-c2cccc(C)c2)oc1C)CCCC3	3.7µM	u	x	x	x
COc1ccc(CN(C2CCCC2)S(=O)(=O)c2ccc(-n3cnnn3)cc2)cc1OC	n	u	n	n	n
CC1=C(C(=O)Nc2ccc(C)c(C)c2)C2(CCCCCC2)OC1=O	15µM	u	x	x	x
COc1ccc(S(=O)(=O)NCCc2sc(-c3cccc(F)c3)nc2C)cc1	16µM	21µM	x	x	x
O=[N+]([O-])c1cc([N+](=O)[O-])c2nonc2c1Nc1ccccc1O	u	u	n	n	n
COc1cccc(CNS(=O)(=O)c2ccc3c(c2)N(C)CCO3)c1	u	n	n	n	n
CCCCCCOc1ccc(C(=O)O)cc1	n	n	n	n	n
CC(=O)N1CCc2cc(NC(=O)C3(C)CCN3Cc3ccc(C(C)C)cc3)ccc21 (stereo unspecified)	u	u	u	n	u
CN1CCC(C2(O)c3ccccc3CCc3ccccc32)CC1	18µM	u	n	n	n
CC(C)(C)NC(=S)N1CCC(C(=O)c2ccc(Cl)cc2)CC1	n	n	n	n	n
COc1ccc(Oc2c(Cl)cnn(-c3ccc(F)cc3)c2=O)cc1	u	u	u	-112	u
O=C(Nc1cccc(F)c1)Nc1ccc2c(c1)OCO2	u	u	n	-66.8	n
Cc1ccc2nc(Nc3ccccc3)c(/C=N/O)c(=O)n2c1	2.6µM	6.5µM	n	u	n
C=CCc1cccc(/C=C/c2cc(=O)c3ccccc3[nH]2)c1O	7.3µM	7.3µM	n	n	n
CCCOc1ccc(C(=O)N2CCN(c3ccc(N)cc3Cl)CC2)cc1	23.1µM	20.6µM	n	n	n
Cc1coc2cc3oc(=O)c(CC(=O)NCc4ccccc4)c(C)c3cc12	5.8µM	5.17µM	x	x	x
